Source: PubChem BioAssay
Unmarked numbers belong to inactive results.

experiment: S. cerevisiae growth modulation with rapamycin, primary screen, strain BY4716, OD600, 96 h (AID 1091); conditions: higher = more signal, called active from +8 up or from −8 down; also: test concentration not given here

In order of falling z-score:
1. CCCCC=C[C@@H](NC(=O)OCc1ccccc1Cl)c1ccccc1  2.28
2. CCCC=C(CCC)[C@@H](NP(=O)(c1ccccc1)c1ccccc1)c1ccc(-c2ccccc2)cc1  1.84
3. CCCC[C@@H]1C[C@H]1[C@@H](NC(=O)c1cccs1)c1ccccc1C(F)(F)F  1.08
4. CCOC(=O)C1=C[C@@H](c2ccccc2)N(S(=O)(=O)c2ccc(C)cc2)[C@H]1c1ccc(OC)cc1  0.698
5. COC(=O)[C@@]1(Cc2ccc(F)cc2)[C@H]2c3cc(C(=O)N4CCCC4)n(Cc4ccc(C)c(F)c4F)c3C[C@H]2CN1C(=O)c1ccccc1  0.378
6. C=CCC(OC(C)=O)[C@@H]1[C@@H](N(Cc2ccc(-c3cccc(C(F)(F)F)c3)o2)C(=O)Cc2ccc(OC)cc2)c2cc(OCCCO)ccc2N1C(=O)c1ccc(-c2ccccc2)cc1 (stereo partly specified)  0.322
7. O=C(Cc1ccccc1)[C@H]1C2C=CCCC(c3ccccc3)=C2CN1Cc1ccccc1 (stereo partly specified)  -0.481
8. C=CC[C@@H](OC(=O)Nc1ccc(SC)cc1)c1ccc(O)c(F)c1  -0.545
9. COCCCNC(=O)[C@@]1(CCC(=O)OC(C)(C)C)N=C(c2ccc(OCCCO)cc2)O[C@H]1c1ccccc1N=[N+]=[N-]  -0.875
10. C=CCC(OC(C)=O)[C@@H]1[C@@H](N(Cc2cccc3ccccc23)C(=O)Cc2ccc(OC)cc2)c2cc(OCCCO)ccc2N1C(=O)c1ccc(-c2ccccc2)cc1 (stereo partly specified)  -0.962
11. COc1cc2c(cc1O)C(c1ccc(CN3CCCC3)cc1)N(Cc1cc3c(cc1Br)OCO3)CC2 (stereo unspecified)  -1.83
